AmpC no deterg – qHTS Inhibitors of AmpC Beta-Lactamase (assay without detergent); AmpC nitrocefin hydrolysis, absorbance 480 nm, 0.0001% Triton; Potency, µM (highest dose often 57.1 µM), most hits filed as inhibitors; hit rate 0.52% among 330,000; P00811; further: nearly all actives have a fitted effect of over 20% in size
Target sequence (P00811 whole entry, looked up): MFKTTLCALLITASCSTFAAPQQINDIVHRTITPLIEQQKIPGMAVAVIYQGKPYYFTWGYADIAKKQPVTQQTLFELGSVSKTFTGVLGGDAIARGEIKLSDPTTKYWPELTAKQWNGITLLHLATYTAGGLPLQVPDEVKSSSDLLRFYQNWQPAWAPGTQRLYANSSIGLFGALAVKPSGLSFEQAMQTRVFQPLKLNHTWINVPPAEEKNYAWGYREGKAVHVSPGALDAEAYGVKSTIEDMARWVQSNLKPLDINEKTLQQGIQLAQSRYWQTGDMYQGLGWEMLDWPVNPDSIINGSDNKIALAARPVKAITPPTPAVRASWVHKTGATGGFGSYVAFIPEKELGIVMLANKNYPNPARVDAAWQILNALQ
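20 mM phosphate pH 7.0 + 0.01% (detergent screen) or 0.0001% Triton X-100; 5.3 nM AmpC reagent; cpd preinc 15 min RT; nitrocefin (800 uM stock) to start; A480 q20 s × 4 min; Activity was normalised to no-enzyme and no-compound control wells.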
Shiga inhibitor – A qHTS for Small Molecule Inhibitors of Shiga Toxin. hit rate 9.2% among 290,000. inhibition, % at 38.7 µM. Vero cells, Shiga toxin protein synthesis inhibition reporter; in the data active means inhibition mostly above about 28%, no sharp cut-off; inactive means mostly below about 43%
NS1 inh – qHTS Assay for Inhibitors of Influenza NS1 Protein Function. AID 2326, 2010. hit rate 0.4% among 270,000. Potency, µM (highest dose often 46.1 µM); calls by dose curve; further: actives are rising curves; nearly all actives have a fitted effect of over 50% in size
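S. cerevisiae expressing influenza A NS1, grown in glucose, washed, then diluted 1:100 into pH 6.0 -URA galactose medium with 23 nl compound. Growth recovery read as OD600; NS1-free strain serves as control.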
CHX counter – Cycloheximide Counterscreen for Small Molecule Inhibitors of Shiga Toxin | hit rate 12% among 300,000 | max response, % | cell reporter, cycloheximide protein synthesis inhibition counterscreen; in the data active means max response mostly above about 13%, no sharp cut-off; inactive means mostly below about 14%; further: read at 38.3 µM for the half of the compounds with a filed dose
AmpC inh detg – qHTS Inhibitors of AmpC Beta-Lactamase (assay with detergent) | hit rate 0.041% among 370,000 | AmpC hydrolysis of nitrocefin, absorbance 480 nm, 0.01% Triton | Potency, µM (titrated, usually from 114 µM), actives largely listed as inhibitors | P00811 | AID 485294, 2010; further: nearly all actives have a fitted effect of over 25% in size
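20 mM phosphate pH 7.0 + 0.01% (detergent screen) or 0.0001% Triton X-100; 5.3 nM AmpC reagent; cpd preinc 15 min RT; nitrocefin (800 uM stock) to start; A480 q20 s × 4 min; Activity was normalised to no-enzyme and no-compound control wells.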
Each line names hits and unclear results; the compound was inactive in the other large screens. Many of the other results were omitted from the sample, so hits are more common in it than they were. Unless noted, the call rests on the fitted dose curve; in most records, active means well fitted curve in the direction sought with a large enough effect; inconclusive means small, poorly fitted or top-dose-only effect, or another doubt; inactive means no such curve, though single readings can be large; an effect the other way counts as inactive or inconclusive.

CSc1ccc(/C=C/c2ccc3cccc(O)c3n2)cc1	Shiga inhibitor 115.3, CHX counter 44.1
COc1cccc(OC)c1C(=O)N1CCNCC1	AmpC inh detg inconclusive (no result: Shiga inhibitor)
Cc1cccc(NC(c2cccc(Cl)c2)c2ccc3cccnc3c2O)n1 (stereo not drawn)	none (no result: AmpC no deterg, Shiga inhibitor, NS1 inh, CHX counter)
Cc1ccc(C2=N/C(=C\N3CCCCC3)C(=O)O2)cc1	Shiga inhibitor 143, CHX counter 73, AmpC inh detg inconclusive
Cc1ccccc1C(=O)N1CCC(C(=O)Nc2ccc(F)cc2F)CC1	none (no result: AmpC no deterg, Shiga inhibitor, NS1 inh, CHX counter)
Cc1cc(C)cc(NC(=O)[C@H](NC(=O)[C@@H]2Cc3ccccc3CN2)c2ccccc2)c1	none
CC1=NN(c2ccccc2)C(=O)[C@@H]1N=Nc1ccc(S(N)(=O)=O)cc1	none (no result: AmpC no deterg, Shiga inhibitor, CHX counter, AmpC inh detg)
COc1ccc(CCNC(=O)c2ccc3ccccc3n2)cc1	Shiga inhibitor 69, CHX counter 52
CC1CCCN(C(=O)Cn2nnc(-c3ccc(F)cc3)n2)C1 (stereo not drawn)	none
Cc1nc2cc(-c3ccccc3)nn2c(C)c1CCC(=O)NCc1cccc(Cl)c1	none (no result: AmpC no deterg, Shiga inhibitor, NS1 inh, CHX counter)
COc1cccc(C(=O)CN2C(=O)C(C)(C)Oc3ccc(C(=O)N4CCOCC4)cc32)c1	none
COc1ccc(C(=O)Nc2ccc(CN3CCS(=O)(=O)CC3)cc2)cc1	none
COc1ccc2c(c1OC)C(=O)N1c3ccccc3COC21 (stereo not drawn)	Shiga inhibitor 80, CHX counter 41, AmpC inh detg inconclusive
COc1ccc(NC(=O)c2cccc(N3CCCS3(=O)=O)c2)c(OC)c1	none (no result: AmpC no deterg, Shiga inhibitor, NS1 inh, CHX counter)
CC(=O)c1ccc(NC(=O)CCc2c(C)nc3ncnn3c2C)cc1	Shiga inhibitor 61.3, CHX counter 21.3, AmpC inh detg inconclusive
COc1ccc(OCc2cc(C(=O)NC(C)c3csc(C)n3)no2)c(Cl)c1 (stereo not drawn)	Shiga inhibitor 62, CHX counter 63
O=C(NC1CCCCC1)N1CCCC(c2nc(-c3cccs3)no2)C1 (stereo not drawn)	AmpC inh detg inconclusive
COc1ccc(N=NC2C(=O)N(c3ccccc3)N=C2C)cc1 (stereo not drawn)	none
COc1cccc(CNC(=O)CSc2nc3ccc(C)cc3[nH]2)c1	CHX counter 17
CCN(CC)S(=O)(=O)c1ccc(C(=O)OCC(=O)Nc2ccc(-c3nc4ccc(C)cc4s3)cc2)cc1	Shiga inhibitor 115, CHX counter 74
O=C(Nc1nccs1)c1ccccc1Br	CHX counter 28
O[C@@H](c1cc(-c2ccc(Cl)cc2)nc2ccccc12)C1CCCCN1 (stereo partly drawn)	none (no result: AmpC no deterg, Shiga inhibitor, CHX counter, AmpC inh detg)
CCCCc1nc2cc(C(=O)N(C)C3CCOCC3)ccc2o1	Shiga inhibitor 116, CHX counter 68
COc1ccc(CCOC(=O)c2ccc(NC(=O)CC#N)cc2)cc1	AmpC no deterg inconclusive, CHX counter 41
CS(=O)(=O)N(CC(=O)NCc1ccccc1)c1ccc(Cl)cc1	AmpC inh detg inconclusive
Nc1ccc2c(c1)OC1(CCCC1)O2	Shiga inhibitor 99.0, CHX counter 47.5
O=C(NC1CCCC1)c1cc(-c2cccc(Cl)c2)on1	Shiga inhibitor 131, CHX counter 37
CC(=O)Nc1cc(N=Cc2ccc(O)cc2O)c(Cl)cc1Cl	none
O=S(=O)(c1cccc(C(F)(F)F)c1)N1CCN(S(=O)(=O)c2ccc3c(c2)OCCO3)CC1	none (no result: NS1 inh, AmpC inh detg)
Cc1ccc(CN(C(=O)COc2ccc(Cl)c(C)c2)c2ccccn2)o1	none (no result: AmpC no deterg, Shiga inhibitor, NS1 inh, CHX counter)
CCc1cccc(NC(=O)Nc2csc3c2CCCC3)c1	none (no result: AmpC no deterg, Shiga inhibitor, NS1 inh, CHX counter)
O=C(/C=C/c1ccccc1)NCc1cccnc1	none
COc1ccccc1OCc1cc(C(=O)N2CC3C[C@@H]4CC2C[C@H](C3)C4)no1	Shiga inhibitor 76, CHX counter 51
Cc1cc(=O)oc2cc(NC(=O)c3ccc(OC(F)F)cc3)ccc12	Shiga inhibitor 43.2, CHX counter 21.4
Cn1c(=O)c2c(SCC(=O)N3CCCC3)nc(CC(C)(C)C)nc2n(C)c1=O	none
O=C(/C=C/c1ccccc1)NC(=S)Nc1cccnc1	none
CCSc1nnc(NC(=O)c2ccc3c(c2)OCO3)s1	Shiga inhibitor 67, CHX counter 45
O=C(N/N=C/C(Cl)=C/c1ccccc1)c1ccccc1F	Shiga inhibitor 80.3, CHX counter 55.9
Cc1c(OCc2ccc(C(=O)O)o2)ccc2c3c(c(=O)oc12)CCC3	Shiga inhibitor 84, AmpC inh detg inconclusive
Cc1nnc(-c2ccc(Cl)cc2)[nH]c1=O	none
Cc1cc(C)cc(C(=O)OCC(=O)Nc2ncccn2)c1	none (no result: Shiga inhibitor, NS1 inh, CHX counter)
Cc1cc(C)n(Cc2cccc(C(=O)N/N=C/c3ccncc3)c2)n1	none
CCOC(=O)N1CCN(C(=O)CCn2nc(-c3ccc(Cl)cc3)ccc2=O)CC1	NS1 inh inconclusive
CCCn1cnc2c(sc3nc4c(cc32)CSC(C)(C)C4)c1=O	Shiga inhibitor 37, CHX counter 25, AmpC inh detg inconclusive
Cc1nc2ccccc2nc(C)c1=NOCC(=O)N(c1ccccc1)C(C)C	Shiga inhibitor 116, CHX counter 61
O=C(N/N=C/c1ccc[nH]1)c1cc2ccccc2cc1O	AmpC no deterg 14µM, Shiga inhibitor 78, CHX counter 31
O=C(Nc1cc(Cl)ccc1O)C1CC(c2ccccc2Cl)=NO1 (stereo not drawn)	none
CC(=O)Oc1ccc2occ(-c3ccccc3)c2c1	Shiga inhibitor 125.5, CHX counter 25.0
CCN1C(=O)N(C)[C@@H](c2ccccc2)C(C(=O)OC)=C1C	CHX counter 21
Cc1c(OCC(=O)NCc2ccccn2)ccc2c3c(c(=O)oc12)CCCC3	none
CCN(CC)c1ccc(C(=O)N/N=C(\C)c2cccnc2)cc1	none (no result: NS1 inh)
Cc1ccc(C(=O)N2CCCC(CCC(=O)NCc3ccccc3F)C2)cn1 (stereo not drawn)	CHX counter 21
Cc1ccc(NC2=CC(=O)CC(C)(C)C2)cc1C	none
O=C(Nc1nccs1)C(Br)C(Br)c1ccccc1 (stereo not drawn)	Shiga inhibitor 68.6, CHX counter 33.7
COc1ccc(-c2nsc3c(N4CCCCC4)ncnc23)cc1	Shiga inhibitor 100.1, CHX counter 57.8
Cc1cc(=O)oc2cc(NC(=O)CCC(=O)O)ccc12	none
CCOc1ccc(C(=O)c2cn(CC(=O)Nc3ccc(OC)cc3)c3cc4c(cc3c2=O)OCO4)cc1	none (no result: AmpC no deterg, Shiga inhibitor, NS1 inh, CHX counter)
CC(C)COc1ccc(C(=O)Nc2cccc(-c3nc4ccccc4[nH]3)c2)cc1	none (no result: AmpC no deterg, Shiga inhibitor, NS1 inh, CHX counter)
O=C(c1ccc2c(=O)n(Cc3ccc(Cl)cc3)c(=S)[nH]c2c1)N1CCOCC1	Shiga inhibitor 23, CHX counter 26
CCN(CC)C(=O)CSc1nnc(COc2cccc(C)c2)n1C	none
O=C(/C=C/c1ccco1)N(Cc1cccc(F)c1)C1CCS(=O)(=O)C1 (stereo not drawn)	none
COc1ccc(N=C(N(C)C)P(=O)(N(C)C)N(C)C)cc1	AmpC no deterg 28.2µM, AmpC inh detg inconclusive
C=CCNC(=O)N1CCCC(C(=O)c2cccc(OC(C)C)c2)C1 (stereo not drawn)	Shiga inhibitor 118, CHX counter 26
Clc1ccc(-c2cc3ccccc3[nH]2)cc1	Shiga inhibitor 110, CHX counter 62
Cc1nc(N2CCCCC2)sc1C(=O)c1cccc([N+](=O)[O-])c1	Shiga inhibitor 84, CHX counter 37
COc1cc(Br)cc(/C=C/c2ccc3cccc(O)c3n2)c1O	Shiga inhibitor 74.5, CHX counter 32.1
N/C(=N\N=C\c1ccc(Br)o1)c1nonc1N	Shiga inhibitor 82, CHX counter 47
CC(=O)N1CCCc2cc(S(=O)(=O)N(CCN(C)C)Cc3ccccc3)ccc21	none (no result: AmpC no deterg, Shiga inhibitor, NS1 inh, CHX counter)

Assay outcomes as filed in PubChem BioAssay.
